# Test results taken from PubChem BioAssay AID1347422 (Sanford-Burnham Center for Chemical Genomics, 2020).
# Over roughly 1,000 compounds, “thermal shift dTm” has its median near 0.19; the highest 2% begin near 1.7. The list comes from a sample in which the highest values are over-represented; it also holds similar structures and randomly drawn compounds. Activity calls are given as the source filed them.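 The calls were made as follows: active = mean rise in melting temperature of at least 1 degC over same-plate control wells; inactive = below that, where a call was filed.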
# Biological target: Sulfhydryl oxidase 1 (Homo sapiens) (UniProt O00391)
# Sequence (O00391 whole entry, looked up): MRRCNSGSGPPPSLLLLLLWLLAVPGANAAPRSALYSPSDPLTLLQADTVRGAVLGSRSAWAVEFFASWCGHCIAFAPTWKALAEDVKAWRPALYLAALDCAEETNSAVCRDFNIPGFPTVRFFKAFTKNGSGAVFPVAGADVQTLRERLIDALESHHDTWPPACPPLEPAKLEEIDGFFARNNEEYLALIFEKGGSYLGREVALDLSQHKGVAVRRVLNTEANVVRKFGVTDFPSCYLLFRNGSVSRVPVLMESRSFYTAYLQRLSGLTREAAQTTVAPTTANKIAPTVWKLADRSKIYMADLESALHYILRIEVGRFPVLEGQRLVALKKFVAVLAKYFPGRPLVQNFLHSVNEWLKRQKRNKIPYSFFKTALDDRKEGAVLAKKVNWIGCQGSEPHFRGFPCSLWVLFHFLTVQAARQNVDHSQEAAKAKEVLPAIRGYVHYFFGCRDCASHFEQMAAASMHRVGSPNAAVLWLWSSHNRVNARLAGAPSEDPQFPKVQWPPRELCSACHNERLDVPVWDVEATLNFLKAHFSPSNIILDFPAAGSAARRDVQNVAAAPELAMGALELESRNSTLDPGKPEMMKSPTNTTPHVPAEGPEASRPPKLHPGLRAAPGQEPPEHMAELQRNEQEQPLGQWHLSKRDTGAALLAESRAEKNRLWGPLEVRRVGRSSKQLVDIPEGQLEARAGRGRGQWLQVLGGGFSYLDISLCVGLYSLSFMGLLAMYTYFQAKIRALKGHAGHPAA
# Experiment: ligand-induced melting shift of human QSOX1 – biophysical, protein thermal shift, single concentration, QSOX1 inhibitor project, confirmation (AID 1347422);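 also: dTm is compound Tm minus mean Tm of DMSO-only wells on that plate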
# Conditions: recombinant hQSOX1 thermal shift, Sypro Orange, at 25 µM, stronger effect = higher value
row,Structure (SMILES),thermal shift dTm
1,COc1ccc(C(=O)/C=C/c2cccc(OC)c2)cc1,2.07 °C (active)
2,N/C(=N\c1nc(-c2cccs2)cc(C(F)(F)F)n1)Nc1ccc2c(c1)OCCO2,0.35 °C
3,COc1ccc(-c2noc(-c3cccc(NC(C)=O)c3)n2)cc1,0.24 °C
4,CC(=O)Oc1ccc2cc(-c3ccc(Cl)cc3)c(=O)oc2c1,0.11 °C
5,Cc1ccc(NC(=O)Nc2ccc3snnc3c2)cc1,-0.45 °C (inactive)
6,Cc1ccc(O)c(-c2cc(-c3ccccc3)n[nH]2)c1,0.01 °C
7,COc1ccc2[nH]cc(CCNC(=O)c3cccc(Cl)c3)c2c1,1.74 °C (active)
8,O=C(Nc1ccc(C(F)(F)F)cc1Cl)c1cc([N+](=O)[O-])[nH]n1,1.73 °C (active)
9,COc1cccc(NC(=O)Nc2cccc3ccccc23)c1,0.01 °C
10,Cc1cc(Br)cc(C)c1NC(=O)/C=C/c1ccco1,0.52 °C
11,COc1ccc(NC(=O)c2ccc(Cl)s2)cc1OC,0.19 °C
12,CC(NS(=O)(=O)c1ccc(Cl)cc1)C1C2CC3CC(C2)CC1C3 (stereo not given),0.05 °C
13,O=C(Nc1cccc(Br)c1)C1C2C3CCC(C3)C12 (stereo not given),0.21 °C
14,COc1ccc(C(=O)Oc2ccccc2Cl)cc1Br,0.06 °C
15,CCC(c1ccc(OC)cc1)N(CC)C(=O)Nc1ccccc1 (stereo not given),0.14 °C
16,Fc1ccc(-c2nc(-c3cccs3)c(-c3cccs3)[nH]2)cc1,3.34 °C (active)
17,O=C(/C=C/c1ccc(Cl)cc1)Nc1cccnc1,2.02 °C (active)
18,CCOC(=O)c1sc(NC(=O)CSc2nc(SC)ns2)nc1C,0.19 °C
19,CCOc1ccc(C(=O)Nc2cc(C)ccn2)cc1[N+](=O)[O-],0.43 °C
20,O=C(NC(=S)Nc1cccc(Cl)c1N1CCOCC1)c1cccs1,-0.04 °C (inactive)
21,Cc1ccc(-c2cn(S(=O)(=O)c3cccc4nsnc34)nc2N)cc1,0.1 °C
22,O=c1[nH]c(SCc2ccc(Cl)c(Cl)c2)nc2ccccc12,0.11 °C

row,Structure (SMILES),thermal shift dTm
1,O=C(Nc1cccc(-c2noc(CCc3ccccc3)n2)c1)c1cccs1,0.1 °C
2,Oc1ccccc1C=Nc1ccc(Cc2ccc(N=Cc3ccccc3O)c(O)c2)cc1O,0.01 °C
3,CC(=O)Nc1cccc(C(=O)Nc2ccc(Cl)cc2)c1,-7.43 °C (inactive)
4,CCOc1ccc(/C=C/C(=O)Nc2ccc(OC)cc2OC)cc1,0.02 °C
5,C=C(C)COc1ccc(NC(=O)c2cccnc2)cc1,0.13 °C
6,COc1ccc(NC(=O)Nc2ccc(C)cc2)c(OC)c1,0.2 °C
7,COc1ccc(OC)c(-c2nc(NC(=O)c3ccccc3OC)sc2C)c1,-7.06 °C (inactive)
8,NC(=O)c1ccc(NC(=O)c2cccc(C(F)(F)F)c2)cc1,0.7 °C
9,COc1ccc(NC(=O)CSCc2ccccc2C)cc1Cl,0.02 °C
10,O=C(CCc1ccccc1)Nc1cccc(-c2nc3ccccc3s2)c1,0.59 °C
11,COc1ccc(CCC(=O)Nc2nc3ccc(S(C)(=O)=O)cc3s2)cc1,0.35 °C
12,O=C(Nc1ccc(Cl)cc1)Nc1ccc(S(=O)(=O)Nc2ncccn2)cc1,1.03 °C (active)
13,O=S(=O)(NCCSC1CCCCC1)c1ccc(Cl)cc1,0.11 °C
14,O=C(Nc1nccs1)c1ccccc1OCc1ccccc1,0.37 °C
15,CCC(c1ccccc1)c1nnc(NC(=O)Nc2ccccc2F)s1 (stereo not given),0.2 °C
16,COc1ccc2[nH]cc(CCNC(=O)c3ccc(NC(C)=O)cc3)c2c1,1 °C (active)
17,Cc1ccc(S(=O)(=O)Nc2cccc(NC(=O)c3cccs3)c2)cc1,0.48 °C
18,CC1=Nc2ccccc2/C1=C/c1c(O)n(Cc2ccco2)c(=O)[nH]c1=O,0.93 °C
19,Cc1nnc(NC(=O)c2ccc(NC(=O)c3ccco3)cc2)s1,0.7 °C
20,COc1cccc(NC(=O)Nc2ccc(Cc3ccncc3)cc2)c1,0.38 °C
21,CN(C(=O)Nc1ccc(F)cc1)c1ccccc1,-1.43 °C (inactive)
22,CCCOC(=O)c1c(NC(=O)C2CC=CCC2C(=O)O)sc(C)c1-c1ccc(F)cc1 (stereo not given),0.77 °C

row,Structure (SMILES),thermal shift dTm
1,CCOc1ccc(NC(=O)Nc2cc(C)ccc2OC)cc1,0.34 °C
2,COc1ccc(NC(=O)Nc2ccc(C(C)=O)cc2)c(C)c1,2.14 °C (active)
3,CCOc1ccc(NC(=O)Nc2cc(OC)c(OC)c(OC)c2)cc1,1.64 °C (active)
4,CCc1sc(NC(=O)Cc2ccc(F)cc2)nc1-c1ccccc1,0.17 °C
5,COc1ccc(Cl)cc1NC(=S)Nc1c(C)nn(Cc2c(F)cccc2Cl)c1C,0.81 °C
6,CC(=O)Nc1ccc(C(=O)CSc2ccc3ccccc3n2)cc1,1.22 °C (active)
7,C=CCc1c(C)nc2c(-c3ccccc3)cnn2c1NCc1cccnc1,-0.08 °C (inactive)
8,O=C(/C=C/c1ccc(F)cc1)Nc1ccncc1,0.57 °C
9,COc1ccccc1C(=O)NC(=S)Nc1ccc(NC(=O)C(C)C)cc1,0.11 °C
10,COC(=O)C1=C(C)N(c2ccc(Cl)cc2)C(=O)/C1=C\c1ccco1,0.01 °C
11,Cc1ccc2cccc(OCCCCOc3ccccc3I)c2n1,0.77 °C
12,CCOc1ccccc1C1C(C#N)=C(N)Oc2cc(N(C)C)ccc21 (stereo not given),0.29 °C
13,CCc1ccc(C(=O)Nc2cccc(NC(=O)c3ccco3)c2)cc1,2.18 °C (active)
14,O=C(c1ccncc1)c1ccc(NC(=O)c2cccs2)cc1,0.05 °C
15,COc1ccc(S(=O)(=O)NC(C)C2C3CC4CC(C3)CC2C4)cc1 (stereo not given),-0.18 °C (inactive)
16,CCc1c(C(=O)Nc2ccc3[nH]ncc3c2)csc1C,0.29 °C
17,FC(F)(F)c1ccc(Cl)c(Nc2nnc(-c3ccncc3)s2)c1,0.77 °C
18,Cc1ccc(S(=O)(=O)Nc2ccc(C(=O)Nc3ccc4c(c3)OCO4)cc2)cc1,1.03 °C (active)
19,O=S(=O)(NCCC1=CCCCC1)c1ccc(Cl)s1,0.17 °C
20,COc1ccc(OC)c(NC(=O)Nc2cccc(NC(C)=O)c2)c1,1.91 °C (active)
21,O=C(Nc1cccc(-c2ccco2)c1)C1CCN(C(=O)CCc2ccco2)CC1,1.03 °C (active)
22,O=C(CCCc1c[nH]c2ccccc12)NCCOc1ccc(Cl)cc1,-0.03 °C (inactive)

row,Structure (SMILES),thermal shift dTm
1,O=S1(=O)CC2C(C1)N(c1cccc(C(F)(F)F)c1)C(=S)N2c1ccccc1 (stereo not given),-0.16 °C (inactive)
2,C=CCSC1=N/C(=C\c2ccc(-c3cccc(Cl)c3)o2)C(=O)S1,0.63 °C
3,COc1ccc(C)cc1NC(=O)Nc1ccc(OC(F)F)c(Cl)c1,-0.79 °C (inactive)
4,O=C(Nc1nccs1)c1cccc(NC(=O)c2cc3ccccc3o2)c1,1.07 °C (active)
5,Cc1ccc(CN2CCC(C(=O)Nc3cccc(-c4ccn[nH]4)c3)CC2)o1,0.19 °C
6,CCCc1cc(C(=O)Nc2ccc3[nH]ncc3c2)cs1,2.61 °C (active)
7,CSc1cccc(NC(=O)NCc2ccccn2)c1,0.18 °C
8,CCCC(=O)NC(c1ccccc1OC)c1c(OC(=O)COc2ccccc2)ccc2ccccc12 (stereo not given),-0.13 °C (inactive)
9,Cc1ccc(Nc2nc(C3(C)CC4(CC(C)OC4=O)C(=O)O3)cs2)cc1 (stereo not given),0.11 °C
10,Cc1oc(-c2ccccc2NS(C)(=O)=O)nc1CN(C)Cc1ccc(OC(F)F)cc1,0.18 °C
11,Cc1ccc2sc(-c3ccc(NC(=O)CCc4ccccc4)cc3)nc2c1,0.4 °C
12,O=C(Nc1ccc(Cl)cn1)c1cccc(NC(=O)c2cccs2)c1,0.37 °C
13,COc1cc(-c2cccc(-c3ccn[nH]3)c2)ccc1NC(C)=O,0.14 °C
14,Cc1cc(C(=O)OCC(=O)Nc2ccc(Cl)cc2)c2ccccc2n1,-0.03 °C (inactive)
15,COc1ccc(C(=O)Nc2ccc(NC(C)=O)cc2)cc1C,1.48 °C (active)
16,NC(=O)c1cn(-c2ccccc2)nc1-c1cccc(Br)c1,-0.72 °C (inactive)
17,O=C(Nc1cccc(OCc2ccccc2)c1)c1ccco1,0.23 °C
18,Cc1cc(OCCn2cc(C(=S)N3CCOCC3)c3ccccc32)ccc1Cl,0.02 °C
19,CC1Oc2ccc(-c3csc(NC(=O)COc4ccc(Cl)cc4)n3)cc2NC1=O (stereo not given),-0.1 °C (inactive)
20,Cc1ccc(Nc2nc(C3CC(CC(C)C)C(=O)O3)cs2)cc1 (stereo not given),-0.09 °C (inactive)
21,Cc1ccc(-c2cc(-c3ccc(F)cc3)n[nH]2)c(O)c1,1.84 °C (active)
22,O=C(Nc1ccc2ncccc2c1)c1cccc([N+](=O)[O-])c1,0.53 °C

row,Structure (SMILES),thermal shift dTm
1,CCc1cc(-c2n[nH]c(C)c2Oc2ccc(F)cc2)c(O)cc1OC,0.02 °C
2,Cc1ccc(-c2n[nH]c(-c3ccncc3)n2)cc1,0 °C
3,Cc1ccc(/C=C/C(=O)NCC(C)NC(=O)/C=C/c2ccc(C)cc2)cc1 (stereo not given),0.45 °C
4,Cc1cccc(C(=O)Nc2cccc(-c3csc(C)n3)c2)c1,1.13 °C (active)
5,OCc1ccc(OCc2ccc(F)cc2)c(Br)c1,0.58 °C
6,CCOc1ccc2nc(NC(=O)CCCCC(=O)O)sc2c1,-0.04 °C (inactive)
7,CC(C)N(Cc1nc(-c2ccc(Cl)cc2)no1)S(=O)(=O)c1ccc(F)cc1,0.02 °C
8,CCNS(=O)(=O)c1ccc(NC(=O)Nc2cc(C)ccc2OC)cc1,1.17 °C (active)
9,Cc1ccc(-c2noc(CNC(=O)c3ccc4ccccc4c3)n2)cc1,-0.08 °C (inactive)
10,Cc1ccccc1OCc1nc(-c2cccc(NC(=O)c3ccco3)c2)no1,0.57 °C
11,c1ccc(COc2ccc(-c3noc(-c4ccccn4)n3)cc2)cc1,0.01 °C
12,Cc1sc(NC(=O)C#Cc2ccccc2)c(C(N)=O)c1C,0.33 °C
13,Cc1ccc2[nH]cc(CCNC(=O)c3ccccc3Cl)c2c1,-0.13 °C (inactive)
14,COc1ccc2c(c1OC)C(=O)N(c1ccc(Cl)cc1)C2,0.81 °C
15,O=C(/C=C/c1ccco1)NCc1cccc(CNC(=O)/C=C/c2ccco2)c1,1.04 °C (active)
16,O=C(Nc1nccs1)c1ccc(-c2cccc(Cl)c2Cl)o1,0.19 °C
17,COc1ccc(C)cc1NC(=O)Nc1ccc(NC(C)=O)cc1,0.57 °C
18,COc1cccc(C(=O)Nc2nc3ccc(Cl)cc3s2)c1,0.62 °C
19,CCCC(=O)Nc1cccc(NC(=O)/C=C/c2ccc(Cl)cc2)c1,-31.6 °C (inactive)
20,CC(=O)Nc1ccc(NC(=O)CCc2nc(-c3ccccc3)no2)cc1,0.14 °C
21,CC1CCc2c(sc3ncn(CC(=O)Nc4ccccc4F)c(=O)c23)C1 (stereo not given),0.26 °C
22,CC(=O)Oc1ccc(-c2csc(Nc3ccccc3F)n2)cc1,0.35 °C
